Measurements published in the supplement of paper PMC12632987.
Whole data set: some 4,500 sequences, median “median log2 fold change of GCK-ALFA target abundance (FLAG IP / Myc IP barcode read proportion)” near 0.078, cut for the lowest 2% near -0.6. Only a selection was taken, and the lowest values are over-represented in it overall.

B1: GBRAP_160_4219 (protein)
chain: METIERIVEIFRENFLEALELIEGESEEERKVILDVAVGEIILEVDSDENVTDEMEEVVDEKARELAEELLKLKNASEEEKRALIEEKAEELREELEKLA
B2: GBRAP_160_4221 (protein)
chain: SETIERIVKIFRENFEEAVELIEGESLEEQKVILDVAVGEVILEVSSDENVTDEMEEVVEKKAEEAAEELLKLKNASREEKLKLIEEKAKELKKELEKLA
B3: GBRAP_166_4915 (protein)
chain: SMEELLEEAKRRIEELVKKIPKTDREKQVELAIEIAEVLEELEKAGASEEELDELWRHLAEALKEAGLDVERLMAVVAAAAGLDEEEMERVDEIVEEVLA
B4: GBRAP_52_6254 (protein)
chain: MRARLRADAREIVALVAAGREEEARALARDIAENYNEEELRLFVDEMAALAREARPEELDTVWRAAELMAEELEAAGKPEILVDDLLARVAAAAVEVLAR
B5: GBRAP_52_6085 (protein)
chain: MEEEIEERAEEIYEAIKAGDKEKALALIKKAIKEFSAEEIKRMLELTAKRVASLGDDAHELFVDILGEAEDLLIEAGISEEEALAIVGAAEAALARAVAA
B6: GBRAP_52_6083 (protein)
chain: MEKEIEETANKIYEAIKAGDKEKALELIKEAIKKFSPEEIKEMLKLTAEKVASLGDEKHELFVDILTEAEDLMIEAGISEEEALLIVGDAEAALAKAVAA
B7: GBRAP_52_6084 (protein)
chain: MKEKIEKTAKEIYEAIKAGDKEKALELIKKAVEEFSKEEIKEMLELTAKRVASLGDDAHELFVDILDEAEDILIEAGISEDDALLIVGSAEAALAKAVAA
B8: GBRAP_160_4760 (protein)
chain: KEKLKKLKEEVEEIFKEHLEMLKEVKPEEAPTVVRGAMGEVIMEVMSSEAASDELEEKIGEIADEAEEEAEANKDAPVEFHIKILEEARKKILSLIEEEI

What follows are binders tested against GABARAP, O95166 (assay: median log2 fold change of GCK-ALFA target abundance (FLAG IP / Myc IP barcode read proportion) (log2 ratio); each designed protein is fused to an ALFA-tag nanobody in HEK293 cells to bring the named protein to FLAG-tagged glucokinase (GCK); Myc marks an untargeted standard; higher = target protein stabilised (more abundant)). Conditions: target protein: 3xFLAG-MCP-GCK-ALFA reporter; HEK293 landing pad (RPLP).
Procedure: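 LABEL-seq trans screen in HEK293 landing-pad cells. Each de novo designed 100-aa effector handle, binding the indicated effector (E3 ligase, DUB or autophagy protein), is fused to a constant NbALFA target handle and induced with 2 ug/mL doxycycline. A FLAG-MCP-GCK-ALFA target and a Myc-MCP standard reporter were transfected, and after 48 h circRNA barcodes were recovered by anti-FLAG and anti-Myc IP and sequenced. The value is the median across barcodes (at least 3 per design) of log2(FLAG/Myc read-proportion ratio), with the two transfection replicates pooled. Negative values mean degradation and positive values mean stabilisation of the target.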

Sequence of GABARAP, O95166 (O95166 whole entry, the tested form may be a part): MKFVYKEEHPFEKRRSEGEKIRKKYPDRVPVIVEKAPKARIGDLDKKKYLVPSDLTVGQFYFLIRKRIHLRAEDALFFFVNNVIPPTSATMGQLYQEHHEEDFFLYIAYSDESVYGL

Row | Binder | median log2 fold change
1 | B1 | -0.349
2 | B2 | -0.86
3 | B3 | 0.0994
4 | B4 | -0.285
5 | B5 | -0.146
6 | B6 | -0.22
7 | B7 | -0.732
8 | B8 | -0.185
